Entries with a potency or affinity are not part of this list.
Test system: Klebsiella pneumoniae
Details: Concentration 32 ug.mL-1; ASSAY_TEST Inhibition of Bacterial Growth; detection method Absorption (OD600); MEDIA CAMHB; plate type 384well; NBS; CORNING #3640; time 18 hr

| Compound | Inhibition |
| --- | --- |
| CC(=N)Nc1cc(C(=O)Nc2cc(C(=O)Nc3cc(C(=O)NCCN4CCOCC4)n(C)c3)n(C)c2)n(C)c1.O=C(O)C(F)(F)F.O=C(O)C(F)(F)F | 13.68% |
| CC(C)CCc1sc(N)nc1C(=O)Nc1cc(C(=O)Nc2cc(C(=O)NCCN3CCOCC3)n(C)c2)n(C)c1.O=C(O)C(F)(F)F | 5.14% |
| CN(C)CCCNC(=O)c1cc(NC(=O)c2cc(NC(=O)c3cc(NC(=N)N)cn3C)cn2C)cn1C.O=C(O)C(F)(F)F.O=C(O)C(F)(F)F | 7.81% |
| Cn1cc(NC(=O)c2cc(NC(=O)CCC(=O)O)cn2C)cc1C(=O)NCCN1CCOCC1.O=C(O)C(F)(F)F | 14.45% |
| Cc1ncc(Cn2cc(CO)nn2)c(N)n1 | -6.43% |
| Cc1ncc(CNc2cccc(F)c2)c(N)n1 | 9.56% |
| Cc1ncc(CNc2ccc(Cl)cc2)c(N)n1 | 5.04% |
| Cn1cc(NC(=O)c2cc(NC(=O)c3ccc(/C=C/c4cccc(F)c4)cc3)cn2C)cc1C(=O)NCCN1CCOCC1.O=C(O)C(F)(F)F | -2.66% |
| Cc1ncc(Cn2cc(CC(N)C(=O)O)nn2)c(N)n1.Cl (centres undefined) | -13.87% |
| COc1cccc(C(=N)Nc2cc(C(=O)Nc3cc(C(=O)Nc4cc(C(=O)NCCCN5CCOCC5)n(C)c4)n(C)c3)n(C)c2)c1.O=C(O)C(F)(F)F.O=C(O)C(F)(F)F | 14.25% |
| CN(C)CCCNC(=O)c1cc(NC(=O)c2cc(NC(=O)c3ccc(C(=O)O)cc3)cn2C)cn1C.O=C(O)C(F)(F)F | 8.35% |
| CC(C)n1cc(NC(=O)c2cc(NC(=O)c3cc(NC=O)cn3C(C)C)cn2C)cc1C(=O)NCCCN(C)C.O=C(O)C(F)(F)F | 2.64% |
| Cc1ncc(Cn2cc(CCO)nn2)c(N)n1 | -3.23% |
| Cc1ncc(CNc2ccccc2F)c(N)n1 | 12.81% |
| CC(C)CCc1sc(NC(=O)c2cc(NC(=O)c3cc(NC(=O)c4ccc(C(=O)O)cc4)cn3C)cn2C)nc1C(=O)NCCCN(C)C.O=C(O)C(F)(F)F | -0.94% |
| CC(C)c1sc(N)nc1C(=O)Nc1cc(C(=O)Nc2cc(C(=O)NCCN3CCOCC3)n(C)c2)n(C)c1.O=C(O)C(F)(F)F | -2.63% |
| Cc1ncc(Cn2cc(CCCO)nn2)c(N)n1 | -1.34% |
| CC(=O)Nc1cc(C(=O)Nc2cc(C(=O)Nc3cc(C(=O)NCCCN(C)C)n(CCC(C)C)c3)n(C)c2)n(C)c1.O=C(O)C(F)(F)F | -0.56% |
| Cn1cc(NC(=O)c2cc(NC(=O)c3cc(NC(=O)c4ccc(Cl)cc4Cl)cn3C)cn2C)cc1C(=O)NCCN1CCOCC1.O=C(O)C(F)(F)F | 11.99% |
